Measurements reported in PubChem BioAssay (NCI).
This is part of a sample that, as a whole, favours compounds with a hit. Of some 83,000 tested, about 20% had one in any assay.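 How to read the values: 0–100, growth inhibition (40 = 60% inhibited); 0, no net growth; -100 to 0, cell death (-40 = 40% of starting cells died; -100 = all dead).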 The source made the active and inactive calls. Rule for the calls: active = growth percent below 10; inactive = the rest.

These compounds were tested on OVCAR-4 ovarian (assay: NCI-60 one-dose screen, 48 h (100 = growth as untreated, 0 = no growth, -100 = all killed)). Details: 10 µM unless noted.

| SMILES | growth |
| --- | --- |
| O=S(=O)(c1ccccc1)N1CCCN(c2nc(-c3ccccc3)nc3nc(-c4ccccc4)oc23)CC1 | 105% (inactive) |
| Clc1ccc(-c2cn3ccsc3n2)c(Cl)c1Cl | 74.1% (inactive) |
| O=C(CN1C(=O)/C(=C/c2ccco2)SC1=S)NCCc1c[nH]c2ccc(F)cc12 | 99.7% (inactive) |
| COc1cc(C2C3=C(COC3=O)N(CCO)c3cc4c(cc32)OCCO4)cc(OC)c1OC (stereo not given) | 24.9% (inactive) |
| N/C(=N\c1nc2ccccc2s1)NC(=NC1CCCCC1)NC1CCCCC1 | 26.7% (inactive) |
| CC(O)c1ncc(/C=C2\SC(=S)N(Cc3ccccc3)C2=O)s1 (stereo not given) | 85.1% (inactive) |
| COc1ccc2nc3ccccc3c(NCc3ccc(F)cc3)c2c1 | 13.6% (inactive) |
| COc1cc(-c2cc(-c3ccc(Nc4ncnc5cc(Cl)ccc45)cc3)nc(N3CCN(C)CC3)n2)cc(OC)c1OC | 58.9% (inactive) |
| O=C(Nc1cccnc1Nc1ccc(Cl)cc1)c1cn(Cc2ccc(F)cc2)nn1 | 89.8% (inactive) |
| N#Cc1c(NC(=O)c2cccs2)[n+]([O-])c2ccc(Cl)cc2[n+]1[O-] | 94.8% (inactive) |
| CCOC(=O)/C=C/c1c(C)[nH]c(=O)[nH]c1=O | 97.5% (inactive) |
| COc1ccc(C2C3=C(COC3=O)N(CCO)c3cc4c(cc32)OCCO4)cc1OC (stereo not given) | 41.3% (inactive) |
| CN1CCN(c2ccc3c(c2)nc(NNC(=O)c2cnccn2)c2cccn23)CC1 | 25% (inactive) |
| C=CCOC(=O)C1=C(C)NC(=O)NC1c1c(Cl)n(C)c2ccccc12 (stereo not given) | 103% (inactive) |
| COc1ccc(Cl)cc1Nc1nc(C(F)(F)F)ccc1C(=O)N/N=C/c1ccccc1Cl | -18.3% (active) |
| N#Cc1c(-c2ccccc2)nc2c(c(-c3ccccc3)nn2-c2ccccc2)c1-c1ccc(N2CCOCC2)cc1 | 103% (inactive) |
| O=C(CCCCCCCCC(=O)N/N=C\c1cc(Cl)ccc1O)N/N=C\c1cc(Cl)ccc1O | 23% (inactive) |
| CC12CCC(/C(=C/NNc3ccc([N+](=O)[O-])cc3[N+](=O)[O-])C1=O)C2(C)C (stereo not given) | 74.2% (inactive) |
| Nc1ccc([N+](=O)[O-])cc1N=C/C=C/c1ccccc1 | 79.4% (inactive) |
| CC1CN=C(c2cccc(-c3ccc(-c4ccccc4)o3)c2)N1 (stereo not given) | 43.1% (inactive) |

| SMILES | growth |
| --- | --- |
| CCCCc1oc2ccccc2c1C(=O)c1ccc(O)cc1 | 68.2% (inactive) |
| Cc1cc2oc(=O)cc(CP(=O)(O)O)c2cc1O | 103% (inactive) |
| CCOC(=O)C1=C(C)N=C2SC=C(c3ccccc3)N2[C@H]1c1cn[nH]c1-c1ccc(Cl)cc1 | 55.6% (inactive) |
| CCN1C(=S)N(CC)C2C1NC(=S)N2/N=C/C=C/c1ccccc1OC (stereo not given) | 44.2% (inactive) |
| CC(=O)N/C(=C1/OC(C(O)C(O)C(O)CO)CN1C)[P+](c1ccccc1)(c1ccccc1)c1ccccc1 (stereo not given) | 97.2% (inactive) |
| CCn1cc(C(=O)N/N=C/c2ccc(Br)cc2)c(=O)c2cc(F)c(N3CCNC(C)C3)c(F)c21 (stereo not given) | 81.7% (inactive) |
| CCNc1nc(-c2ccc(F)cc2)c(C#N)c(=O)n1C | 55.2% (inactive) |
| C(/C=C/c1ccccc1)=Nc1ccc(CCc2ccc(N=C/C=C/c3ccccc3)cc2)cc1 | 101% (inactive) |
| O=C(N/N=C/c1ccc([N+](=O)[O-])cc1)c1ccc2nc(-c3ccc(Cl)cc3)[nH]c2c1 | 23% (inactive) |
| Fc1ccc(CNc2c3ccccc3nc3ccccc23)cc1 | 33.2% (inactive) |
| O=C(CSc1nnc2sc(Nc3cccc(Cl)c3)nn12)c1ccc(F)cc1 | 101% (inactive) |
| Cn1c(=O)c2c(nc(NC3=NS(=O)(=O)c4ccccc43)n2Cc2ccccc2)n(C)c1=O | 103% (inactive) |
| O=c1nc(Nc2nc3ccccc3s2)[nH]c(=O)c2ccccc12 | 102% (inactive) |
| c1ccc2cc(Cn3c[n+](Cc4ccc5ccccc5c4)c4ccccc43)ccc2c1 | -14.9% (active) |
| Cc1[nH]c(/C=C/C(=O)c2ccc(C(F)(F)F)c(F)c2)c(C)c1C(=O)NCC(C)C | 101% (inactive) |
| O=C(Nc1cccc(NC(=O)C2CCCCC2)c1)c1ccccn1 | 101% (inactive) |
| CCOC(=O)c1c2c(n3ccccc13)C(=O)c1ncccc1C2=O | 16.6% (inactive) |
| COc1ccc(C(c2cc(OC)c(OC)c(OC)c2)N2CCN(Cc3ccccc3)CC2)cc1 (stereo not given) | 97% (inactive) |
| CN(C)c1ccc(/C=C2/C=C(c3ccccc3)OC2=O)cc1 | 93.4% (inactive) |
| C#CC#CC#CC#CC#CC#CC#CC#CCC1OCC(COC(=O)O[C@@H](C(=O)O[C@H]2C[C@@]3(O)[C@@H](OC(=O)c4ccccc4)[C@@H]4[C@]5(OC(C)=O)CO[C@@H]5C[C@H](O)[C@@]4(C)C(=O)[C@H](OC(C)=O)C(=C2C)C3(C)C)[C@@H](NC(=O)c2ccccc2)c2ccccc2)O1 (stereo not given in full) | 59.5% (inactive) |

What follows are compounds tested on SK-OV-3 ovarian in the same assay as above. Details: 10 µM unless noted.

| SMILES | growth |
| --- | --- |
| O=S(=O)(c1ccccc1)N1CCCN(c2nc(-c3ccccc3)nc3nc(-c4ccccc4)oc23)CC1 | 103% (inactive) |
| Clc1ccc(-c2cn3ccsc3n2)c(Cl)c1Cl | 118% (inactive) |
| O=C(CN1C(=O)/C(=C/c2ccco2)SC1=S)NCCc1c[nH]c2ccc(F)cc12 | 93.7% (inactive) |
| COc1cc(C2C3=C(COC3=O)N(CCO)c3cc4c(cc32)OCCO4)cc(OC)c1OC (stereo not given) | 5.64% (active) |
| N/C(=N\c1nc2ccccc2s1)NC(=NC1CCCCC1)NC1CCCCC1 | 74.9% (inactive) |
| CC(O)c1ncc(/C=C2\SC(=S)N(Cc3ccccc3)C2=O)s1 (stereo not given) | 96.6% (inactive) |
| COc1ccc2nc3ccccc3c(NCc3ccc(F)cc3)c2c1 | 37.9% (inactive) |
| COc1cc(-c2cc(-c3ccc(Nc4ncnc5cc(Cl)ccc45)cc3)nc(N3CCN(C)CC3)n2)cc(OC)c1OC | 114% (inactive) |
| O=C(Nc1cccnc1Nc1ccc(Cl)cc1)c1cn(Cc2ccc(F)cc2)nn1 | 108% (inactive) |
| N#Cc1c(NC(=O)c2cccs2)[n+]([O-])c2ccc(Cl)cc2[n+]1[O-] | 94% (inactive) |
| CCOC(=O)/C=C/c1c(C)[nH]c(=O)[nH]c1=O | 99.4% (inactive) |
| COc1ccc(C2C3=C(COC3=O)N(CCO)c3cc4c(cc32)OCCO4)cc1OC (stereo not given) | 29.2% (inactive) |
| CN1CCN(c2ccc3c(c2)nc(NNC(=O)c2cnccn2)c2cccn23)CC1 | 32.5% (inactive) |
| C=CCOC(=O)C1=C(C)NC(=O)NC1c1c(Cl)n(C)c2ccccc12 (stereo not given) | 94.5% (inactive) |
| COc1ccc(Cl)cc1Nc1nc(C(F)(F)F)ccc1C(=O)N/N=C/c1ccccc1Cl | 11.7% (inactive) |
| N#Cc1c(-c2ccccc2)nc2c(c(-c3ccccc3)nn2-c2ccccc2)c1-c1ccc(N2CCOCC2)cc1 | 108% (inactive) |
| O=C(CCCCCCCCC(=O)N/N=C\c1cc(Cl)ccc1O)N/N=C\c1cc(Cl)ccc1O | 41.1% (inactive) |
| CC12CCC(/C(=C/NNc3ccc([N+](=O)[O-])cc3[N+](=O)[O-])C1=O)C2(C)C (stereo not given) | 89.6% (inactive) |
| Nc1ccc([N+](=O)[O-])cc1N=C/C=C/c1ccccc1 | 87.6% (inactive) |
| CC1CN=C(c2cccc(-c3ccc(-c4ccccc4)o3)c2)N1 (stereo not given) | 18.4% (inactive) |

| SMILES | growth |
| --- | --- |
| CCCCc1oc2ccccc2c1C(=O)c1ccc(O)cc1 | 94.4% (inactive) |
| Cc1cc2oc(=O)cc(CP(=O)(O)O)c2cc1O | 105% (inactive) |
| CCOC(=O)C1=C(C)N=C2SC=C(c3ccccc3)N2[C@H]1c1cn[nH]c1-c1ccc(Cl)cc1 | 62.5% (inactive) |
| CCN1C(=S)N(CC)C2C1NC(=S)N2/N=C/C=C/c1ccccc1OC (stereo not given) | 35% (inactive) |
| CC(=O)N/C(=C1/OC(C(O)C(O)C(O)CO)CN1C)[P+](c1ccccc1)(c1ccccc1)c1ccccc1 (stereo not given) | 93.8% (inactive) |
| CCn1cc(C(=O)N/N=C/c2ccc(Br)cc2)c(=O)c2cc(F)c(N3CCNC(C)C3)c(F)c21 (stereo not given) | 109% (inactive) |
| CCNc1nc(-c2ccc(F)cc2)c(C#N)c(=O)n1C | 55.9% (inactive) |
| C(/C=C/c1ccccc1)=Nc1ccc(CCc2ccc(N=C/C=C/c3ccccc3)cc2)cc1 | 98.6% (inactive) |
| O=C(N/N=C/c1ccc([N+](=O)[O-])cc1)c1ccc2nc(-c3ccc(Cl)cc3)[nH]c2c1 | 60.5% (inactive) |
| Fc1ccc(CNc2c3ccccc3nc3ccccc23)cc1 | 39.9% (inactive) |
| O=C(CSc1nnc2sc(Nc3cccc(Cl)c3)nn12)c1ccc(F)cc1 | 82.1% (inactive) |
| Cn1c(=O)c2c(nc(NC3=NS(=O)(=O)c4ccccc43)n2Cc2ccccc2)n(C)c1=O | 97.5% (inactive) |
| O=c1nc(Nc2nc3ccccc3s2)[nH]c(=O)c2ccccc12 | 64.3% (inactive) |
| c1ccc2cc(Cn3c[n+](Cc4ccc5ccccc5c4)c4ccccc43)ccc2c1 | -0.377% (active) |
| Cc1[nH]c(/C=C/C(=O)c2ccc(C(F)(F)F)c(F)c2)c(C)c1C(=O)NCC(C)C | 105% (inactive) |
| O=C(Nc1cccc(NC(=O)C2CCCCC2)c1)c1ccccn1 | 102% (inactive) |
| CCOC(=O)c1c2c(n3ccccc13)C(=O)c1ncccc1C2=O | 22.2% (inactive) |
| COc1ccc(C(c2cc(OC)c(OC)c(OC)c2)N2CCN(Cc3ccccc3)CC2)cc1 (stereo not given) | 66.2% (inactive) |
| CN(C)c1ccc(/C=C2/C=C(c3ccccc3)OC2=O)cc1 | 93.9% (inactive) |
| C#CC#CC#CC#CC#CC#CC#CC#CCC1OCC(COC(=O)O[C@@H](C(=O)O[C@H]2C[C@@]3(O)[C@@H](OC(=O)c4ccccc4)[C@@H]4[C@]5(OC(C)=O)CO[C@@H]5C[C@H](O)[C@@]4(C)C(=O)[C@H](OC(C)=O)C(=C2C)C3(C)C)[C@@H](NC(=O)c2ccccc2)c2ccccc2)O1 (stereo not given in full) | 41.9% (inactive) |
